# Most compounds without a hit are left out; they make up all but 17% or so of the library.
# TDP1 cell noCPT: qHTS for Inhibitors of human tyrosyl-DNA phosphodiesterase 1 (TDP1): qHTS in cells in absence of CPT | DT40 Tdp1-/- hTDP1 cells, no CPT, ATP luminescence, 48 h | Potency, µM (series often up to 46.2 µM), inactives show at the top dose activity change, negative = growth inhibition, actives largely listed as inhibitors | actives 15% (n = 420,000) | AID 686978, 2013; also: % is scaled to controls: 0 for no effect and ±100 for the full control effect; nearly all actives have a fitted effect of over 55% in size
#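 Seeded 400 DT40-hTDP1 cells/well (vehicle DMSO, no 20 nM CPT); pinned compounds; ≥48 hr at 37 °C; CellTiter-Glo luminescence as viability measure.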
# TDP1 block: TDP1 (human) enzyme inhibition | Q9NUW8 | recombinant TDP1, AlphaScreen DNA substrate cleavage | actives 0.28% (n = 350,000) | Potency, µM (highest dose often 130 µM), without a hit: top-dose activity change, negative = inhibition, actives largely listed as inhibitors | AID 485290; also: % is scaled to controls: 0 for no effect and ±100 for the full control effect; nearly all actives have a fitted effect of over 40% in size
#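 Compounds were preincubated with Tdp1 (1 nM final) for 15 min at room temperature before substrate (15 nM final) started a 5 min reaction; beads (10 ug/ml final) were then added for 10 min before AlphaScreen detection.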
# TDP1 cell CPT: DT40-hTDP1 cell growth loss with CPT; chicken DT40 Tdp1-/-;hTDP1 cells + 20 nM CPT, ATP luminescence, 48 h; Potency, µM (highest dose often 46.2 µM), inactives show at the highest dose activity change, negative = growth inhibition, usual class: inhibitors; actives 12% (n = 420,000); also: % is scaled to controls: 0 for no effect and ±100 for the full control effect; nearly all actives have a fitted effect of over 55% in size
#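 Chicken DT40 Tdp1-/- cells complemented with human TDP1, 400 cells/well, exposed to compounds plus 20 nM camptothecin for at least 48 h at 37 C; viability read as ATP content by CellTiter-Glo luminescence.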
# ClpP mod: qHTS Assay for Activators of ClpP. AID 651965, 2013. Potency, µM (series often up to 57.5 µM), for the others: at the top dose activity change, negative = active. ATP-dependent Clp protease proteolytic subunit (Bacillus subtilis (strain 168)), P80244. actives 1.9% (n = 340,000). purified B. subtilis ClpP, FRET peptide cleavage, 20 min; active = well fitted falling curve with a large enough effect; inconclusive = small, poorly fitted or top-dose-only effect; inactive = no such curve, though single readings can be large or run the other way; also: the source files actives as falling curves though it sought activators and does not explain the sign; nearly all actives have a fitted effect of over 65% in size
# Target sequence (P80244 whole entry, looked up): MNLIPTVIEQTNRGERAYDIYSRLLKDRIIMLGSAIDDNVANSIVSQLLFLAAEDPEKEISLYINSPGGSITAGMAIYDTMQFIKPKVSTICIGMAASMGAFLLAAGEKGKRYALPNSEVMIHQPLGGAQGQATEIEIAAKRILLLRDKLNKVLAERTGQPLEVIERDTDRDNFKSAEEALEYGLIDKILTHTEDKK
#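 Purified B. subtilis ClpP, 10 microg/mL final in Tris/HCl pH8 with KCl, BSA, glycerol and Tween-20, cleaved an Abz/nitrotyrosine-quenched decapeptide. Fluorescence (ex 320, em 430) was read at 0 and 20 min at room temperature. Delta was normalized to 5.8 microM ADEP and DMSO/no-enzyme controls.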
# * marks the source's active call; other numbers are inactive results; ? = inconclusive; . = no result given; ! = not confirmed by another sample; [ ] = dose if it differs, or a comment. Unless noted, calls follow the shape of the dose curve; as a rule, active = well fitted curve in the direction sought with a large enough effect; inconclusive = small, poorly fitted or top-dose-only effect, or another doubt; inactive = no such curve, though single readings can be large; an effect the other way counts as inactive or inconclusive. Potency is read from the fitted curve at half-maximal effect.
SMILES,TDP1 cell noCPT,TDP1 block,TDP1 cell CPT,ClpP mod
Cc1ccccc1C(=O)Nc1cccc(-c2nc3cccnc3s2)c1,18µM*,6%,?,?
CCS(=O)(=O)Nc1cc(-c2nc3cccnc3s2)ccc1C,26µM*,5%,?,?
Cc1ccc(OCC(=O)N2CC(C)OC(C)C2)c([N+](=O)[O-])n1 (stereo not given),13%,3%,0%,1%
Cn1ncc2cc3c(Nc4ccc(Cl)cc4)cccc3nc21,12µM*,.,21µM*,-20%
COc1cc(NC(=O)CSc2ccc(-c3sc(C)nc3C)nn2)cc(OC)c1,18µM*,0%,21µM*,-2%
COc1ccc(C=NNC(=O)c2cc(C)oc2C)cc1O,16µM*,2%,?,-13%
Cc1cc(C)c2c(=O)n(CC(=O)Nc3ccc(Br)c(C)c3)sc2n1,9.2µM*,.,8.2µM*,-10%
CC(=O)Nc1ccc(NC(=O)c2c(C)nn(Cc3ccccc3)c2Cl)cc1,1.2µM*,0%,13µM*,.
Cc1nc(SC(C)C(=O)Nc2ccccc2C)cc(-c2ccccc2)n1 (stereo not given),21µM*,2%,15µM*,-1%
COc1ccccc1CNc1nc(=S)[nH]c2cc(OC)c(OC)cc12,?,.,?,-4%
CCOC(=O)N1CCC(NS(=O)(=O)c2ccc(NC(C)=O)c(Cl)c2)CC1,8.2µM*,0%,23µM*,.
CCOC(=O)c1c(NC(=O)c2ccccc2)sc2c(O)c(CN(CC)CC)ccc12,18µM*,4%,23µM*,-3%
CCOc1ccc(-c2cc(NC(=O)c3c(F)cccc3F)c(C(=O)O)s2)cc1,21µM*,.,-25%,.
CCOC(=O)c1nc(Nc2ccc(OC)cc2)c2ccccc2n1,21µM*,.,?,0%
COCC(=O)Nc1ccc(C(=O)Nc2ccccc2Cl)cc1,.,3%,.,.
COc1ccc(-n2c(-c3ccc(Cl)cc3)cc3c2CC(C)(C)CC3=O)c(OC)c1,18µM*,13%,23µM*,?
COC(=O)c1ccccc1NC(=O)N1CCN(C(=O)c2ccco2)CC1,-1%,2%,-9%,22µM*
CCN(CC)c1ccc(C(NC(=O)C(C)C)c2ccc3cccnc3c2O)cc1 (stereo not given),2.9µM*,.,2.9µM*,1%
COc1ccc(-n2c(=O)c(C)nc3cnc(OC)nc32)cc1,2%,.,-3%,.
CCOc1ccccc1N(C)C(=O)Cn1cnc2onc(-c3ccc(F)cc3)c2c1=O,21µM*,3%,?,2%
COCCC(=O)N1CCCC(C(=O)c2ccc(C(F)(F)F)cc2)C1 (stereo not given),-24%,1%,-22%,.
O=c1sc2ccccc2c(=O)n1Cc1ccccc1F,-14%,0%,11%,.
Cc1cccc(C)c1Nc1c(-c2ccc(N3CCOCC3)cc2)nc2ncccn12,21µM*,0%[12.3 µM],21µM*,1%
O=S(O)CO,1%,2%,14%,.
COc1ccc(C(=O)N/N=C\C(C)=C\c2ccccc2)cc1OC,16µM*,.,?,29%
SMILES,TDP1 cell noCPT,TDP1 block,TDP1 cell CPT,ClpP mod
COc1ccccc1N(CC(=O)N1CCN(c2ccc(F)cc2)CC1)S(=O)(=O)c1ccc(C)cc1,18µM*,5%,26µM*,1%
CCCC(=O)n1nc(-c2ccco2)nc1N,0%,5%,5%,-2%
CCN(CC)S(=O)(=O)c1ccc(NC(=O)c2c(C)oc3ncnc(N4CCCCC4)c23)cc1,15µM*,5%,21µM*,2%
CCOC(=O)C(=O)Nc1nccs1,0%,0%,-4%,0%
O=C(NCCCN1CCOCC1)c1[nH]c(C(F)(F)F)nc1-c1ccccc1,5%,.,-5%,-1%
CSc1ccccc1NC(=O)CN1CCN(S(=O)(=O)c2ccccc2[N+](=O)[O-])CC1,-7%,3%,-1%,1%
COc1cc(/C=N/NC(=O)c2ccc(CSc3nc4ccccc4[nH]3)cc2)cc(OC)c1OC,13µM*,3%,18µM*,?
O=c1c2c(c(-c3ccccc3)nn1Cc1ccccc1)CCCC2,-18%,.,-28%,-1%
COc1cc(NC(=O)CSc2nc3c(C)ccc(C)c3cc2C)c(C(=O)O)cc1OC,0.37µM*,5%,-7%,-2%
O=C(C1=C(O)C(=O)N(Cc2ccco2)C1c1cccnc1)c1cc2ccccc2o1 (stereo not given),?,.,?,-4%
COc1ccccc1NC(=O)c1cc2cc(Br)ccc2cc1O,3.7µM*,0%,6.5µM*,-2%
COc1ccc(Oc2ncc3nc(-c4ccccc4)c(=O)n(CCC#N)c3n2)cc1,?,.,18%,.
CSCCC(NS(=O)(=O)c1ccccc1F)C(=O)NCc1ccncc1 (stereo not given),-5%,-2%,-10%,.
CCOC(=O)C(c1ccccc1)C(Nc1ccc(F)cc1)c1ccccn1 (stereo not given),18µM*,-4%,?,1%
CC1CCCN(C(=O)CSc2nc3ccccc3o2)C1 (stereo not given),-7%,4%,-10%,0%
CCN(C(=O)C1CCN(c2ncnc3c2nc2n3CCCCC2)CC1)c1cccc(Cl)c1,?,1%,?,-1%
O=C(c1ccncc1)N1CCC2(CCCN(Cc3nccs3)C2)CC1,-2%,.,12%,.
O=C(Nc1cccc(Cl)c1)Nc1ccnc(-c2cccnc2)n1,21µM*,8%,?,.
C=CCNc1nc(NC2CCN(C)CC2)c2cc(OC)c(OC)cc2n1,?,.,13µM*,4%
COc1ccccc1/C=C/[C@@H]1C[C@H]2CN(Cc3cccc(Cl)c3)C(=O)[C@]23CCCN13,21µM*,2%,10µM*,.
COc1ccc(C(=O)/C=C2\Sc3ccccc3N2C)cc1,?,-8%,-3%,.
CCc1ccc(CNC(=O)CC2C(=O)NCCN2Cc2ccccc2F)nc1 (stereo not given),5.2µM*,5%,-18%,-4%
Cc1ccc2c(c1)CCCN2C(=O)CCc1nc2ccccc2c(=O)[nH]1,?,2%,0.46µM*,2%
COc1cccc(CN2CCC(C(=O)N3CCN(Cc4ccc5c(c4)OCO5)CC3)CC2)c1OC,?,3%,?,18µM*
CCn1c(SC)nnc1-c1c[nH]c2ccccc12,-26%,3%,-18%,-3%
O=C(Nc1nncs1)c1cc(S(=O)(=O)N2CCCCC2)ccc1Cl,-22%,-4%,0%,3%
COc1cc(Cl)ccc1OCc1cc(C(=O)NCC(C)c2ccccc2)no1 (stereo not given),-10%,0%,-30%,-1%

# High-throughput results (PubChem BioAssay)
